Source: PubChem BioAssay AID602163 (The Scripps Research Institute Molecular Screening Center, 2012)
Several values for one entry are separate records, joined by “and”; a condition that tells them apart may be missing. Equal entries are not always repeated. Screen size: about 360,000 compounds; about 1,100 (0.31%) were called active. Cut-off read from the data, not from the text of the source: active = activation above about 7.5%; inactive = the rest. Many of the other results were omitted from the sample, so actives are more common in it than they were.

The molecules below were run on Methionine sulfoxide reductase A (Bos taurus) (assay: activation of methionine sulfoxide reductase A – biochemical, absorbance, bovine, HTS, primary screen (AID 602163;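 note: 0% = vehicle and 100% = reference activator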)). Conditions: purified bovine MsrA, absorbance read-out; at 10.6 µM; hits give high values.

SMILES | activation
COc1ccc(CN(C)C(=O)Cc2c[nH]c3ccccc23)c(OC)c1OC | -0.09% (inactive)
COc1ccccc1CNC(=O)C1CCN(S(=O)(=O)c2ccc3c(c2)OCCO3)CC1 | -2.2% (inactive)
Cc1ccc(COC(=O)CN2C(=O)NC3(CCCC3)C2=O)cc1 | 10.9% (active)
O=C(CN1C(=O)NC2(CCCC2)C1=O)OCCOc1ccc(F)cc1 | -0.72% (inactive)
CC(=O)c1ccc(-n2nnnc2SCC(=O)N2CCN(C(=O)c3ccco3)CC2)cc1 | -6.56% (inactive)
COc1ccc(C(=O)NCC2CCCO2)cc1S(=O)(=O)NCc1ccc(Cl)cc1 (configuration not stated) | -6% (inactive)
O=C1CCC(C(=O)N2CCC(O)(c3ccccc3)CC2)CN1CCc1ccccc1 (configuration not stated) | -3.3% (inactive)
COC(=O)C1(O)CC(C(C)C)=NN1C(=O)c1ccc(Cl)cc1 (configuration not stated) | -2.59% (inactive)
COc1ccccc1-n1cn[nH]c1=S | 9.25% (active)
COc1ccc(C(=O)OCC(=O)Nc2ccc3[nH]c(=O)[nH]c3c2)c(OC)c1OC | 1.62% (inactive)
COc1ccccc1CNC(=O)c1cc(-c2cc(F)ccc2OC)n[nH]1 | 1.13% (inactive)
CCS(=O)(=O)c1ccc2c(c1)N(S(=O)(=O)c1ccccc1)CC(C(=O)O)O2 (configuration not stated) | -3.49% (inactive)
O=C(O)C1CCCCC1C(=O)Nc1ccc(Cl)cc1 (configuration not stated) | 9.28% (active)
CC1(C)SC2C(NC(=O)COc3ccccc3)C(=O)N2C1C(=O)O (configuration not stated) | -2.47% (inactive) and -3.56% (inactive)
O=c1c2cc(Br)ccc2nc(-c2cccc(Cl)c2)n1O | 8.68% (active)
O=C(COC(=O)c1n[nH]c2ccccc12)Nc1ccccc1Br | -2.21% (inactive)
CC1(C)CC(=O)C(C=NCc2cccnc2)=C(O)C1 | -1.39% (inactive)
COC(=O)C1CCN(C(=O)COC(=O)c2cc(S(=O)(=O)N3CCOCC3)ccc2C)CC1 | -0.23% (inactive)
Cc1ccc(SCC(=O)c2cc(C)c(OC(=S)N(C)C)c(C)c2)cc1 | 1.83% (inactive)
c1ccc(CNCc2ccc(CNCc3ccccc3)cc2)cc1 | -4.45% (inactive)
O=c1onc(-c2cccs2)n1Cc1ccccc1 | -2.25% (inactive)
O=C(NCCOc1ccccc1)N1[C@H]2CC[C@@H]1C=C(c1ccc(F)cc1OCc1ccccc1)C2 | -0.63% (inactive)
COc1ccc(C(=O)COC(=O)c2ccc([N+](=O)[O-])s2)cc1OC | 12.4% (active)
O=C(CSc1ccccc1)Nc1cccc(S(=O)(=O)N2CCCCC2)c1 | -2.42% (inactive)
CCCCCCNC(=O)CSc1nccn1Cc1ccccc1 | -3.24% (inactive)
CC(C)(C)C(=O)CCN1C(=O)C2(OCCO2)c2ccccc21 | 10.5% (active)
COC(=O)c1ccccc1NC(=O)C1(S(=O)(=O)c2ccc(Cl)cc2)CC1 | -4.86% (inactive)
